Screening data from PubChem.
Hits are enriched below; roughly 7.2% of the tested compounds scored in any of these assays.
SUMO Mot1 rescue: blocks SUMOylation pathway, rescuing yeast Mot1-301 growth; hit rate 1% among 320,000; growth rescue, % at 18.8 µM; S. cerevisiae Mot1-301 growth rescue, ATP luminescence, 38.5C; percent above DMSO median, 100 means doubled;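 active means every valid replicate shows activation above 250% relative to neutral control wells; inactive means the rest, any valid replicate at or below 250%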
ALR H2O2 inh: human ALR oxidase inhibition via reduced H2O2 | hit rate 3.8% among 290,000 | inhibition, % (test concentration not listed) | P55789 | purified ALR, DTT oxidation, H2O2 HRP-luminol luminescence;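 active means mean replicate inhibition above about 79%, with every replicate also reaching it, limit read from the data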
VLA-4 inh: inhibition in a human VLA-4 binding assay. P13612. VLA-4 expressing cells, ligand binding flow cytometry. inhibition, % (about 7 µM as worked out from the volumes in the protocol). hit rate 0.2% among 330,000. AID 2557; in the data active means inhibition above about 50%
Target sequence (P13612 whole entry, looked up): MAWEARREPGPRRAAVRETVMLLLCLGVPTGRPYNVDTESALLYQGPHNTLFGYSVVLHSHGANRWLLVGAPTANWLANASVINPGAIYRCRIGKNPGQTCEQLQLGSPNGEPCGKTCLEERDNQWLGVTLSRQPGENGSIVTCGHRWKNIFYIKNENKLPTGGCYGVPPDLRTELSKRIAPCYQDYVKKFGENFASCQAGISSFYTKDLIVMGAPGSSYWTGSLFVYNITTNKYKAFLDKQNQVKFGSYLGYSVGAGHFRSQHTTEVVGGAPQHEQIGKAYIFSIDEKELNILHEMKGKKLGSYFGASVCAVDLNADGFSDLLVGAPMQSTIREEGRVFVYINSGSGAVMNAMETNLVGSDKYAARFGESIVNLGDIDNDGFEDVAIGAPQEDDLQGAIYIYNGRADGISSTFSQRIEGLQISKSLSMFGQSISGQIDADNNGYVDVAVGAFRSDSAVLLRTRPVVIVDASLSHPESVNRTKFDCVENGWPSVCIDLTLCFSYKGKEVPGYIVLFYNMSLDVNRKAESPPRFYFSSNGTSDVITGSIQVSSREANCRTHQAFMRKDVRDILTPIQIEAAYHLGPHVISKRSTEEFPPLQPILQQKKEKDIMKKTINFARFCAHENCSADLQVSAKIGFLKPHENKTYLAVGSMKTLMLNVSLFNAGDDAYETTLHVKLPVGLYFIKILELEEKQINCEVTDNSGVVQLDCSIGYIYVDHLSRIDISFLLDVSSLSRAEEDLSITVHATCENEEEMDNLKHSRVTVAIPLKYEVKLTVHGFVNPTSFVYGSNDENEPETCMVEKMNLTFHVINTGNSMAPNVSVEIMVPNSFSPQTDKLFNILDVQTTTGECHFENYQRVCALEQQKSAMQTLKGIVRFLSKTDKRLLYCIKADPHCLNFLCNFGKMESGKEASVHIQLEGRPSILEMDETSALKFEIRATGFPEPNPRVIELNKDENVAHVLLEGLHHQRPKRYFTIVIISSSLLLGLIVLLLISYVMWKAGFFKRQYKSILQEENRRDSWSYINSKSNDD
Efflux pump inh: inhibitors of Candida antifungal efflux pumps expressed in yeast | S. cerevisiae Candida pump triplex, Nile Red efflux | inhibition, % at 10 µM | hit rate 0.44% among 330,000;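 active means plate passing quality check with inhibition over a set limit, or well fluorescence over plate mean plus 4 SD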;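 further: Nile Red retained in pooled yeast measured as flow cytometry median fluorescence; higher means more Nile Red kept so more efflux inhibition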
AHR act: human AHR activation. P35869. AHR-responsive luciferase reporter cells, luminescence. activation, % at 5 µM. hit rate 2.5% among 320,000. AID 2796; in the data active means activation above about 47%
A1 inh: inhibitors of the anti-apoptotic protein A1, read as caspase activation. MEF A1-2A-BIM cells, Caspase-Glo 3/7 luminescence, 3 h; percent of clofoctol response, vehicle zero. caspase activation, % (test concentration not listed). hit rate 0.066% among 330,000;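 active means over half of replicate activation scores above 10%, or exactly half above 10 with the replicate mean above 10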
Numbers stand for hits; . = inactive; ? = inconclusive; / = no result given.

SMILES	SUMO Mot1 rescue	ALR H2O2 inh	VLA-4 inh	Efflux pump inh	AHR act	A1 inh
COc1ccc(CNC(=O)COC(=O)c2cc(S(=O)(=O)N3CCOCC3)ccc2O)cc1OC	.	.	.	.	.	.
O=c1[nH]c(=O)c2cn[nH]c2[nH]1	.	.	.	.	.	.
CN1CCN(C(=O)c2ccccc2NC(=O)CCN2C(=O)c3ccccc3C2=O)CC1	336	.	.	.	.	.
CC(=O)NC1(c2ccc(F)cc2)CCN(C(=O)Nc2ccc(F)cc2F)CC1	.	.	.	.	.	?
COc1cc(O)ccc1C(=O)CCc1ccc(O)cc1	.	99.3	.	.	.	.
N#CC(C#N)=C/C(C#N)=C(/N)N1CCN(c2ccc(Cl)cc2)CC1	.	.	.	.	.	.
O=C(CN1CCC(C(=O)c2ccc(F)cc2)CC1)Nc1ccc(F)cc1	.	.	.	.	.	.
CC(C)(C)c1ccc2c(c1)N(CC(=O)N1CCOCC1)C(=O)CO2	.	.	.	.	.	.
O=C(COC(=O)c1cnccn1)Nc1cccc(F)c1	.	.	.	.	.	.
O=C(Nc1cccc2ccccc12)OCc1cncs1	.	.	.	.	57	.
COc1ccc(/C=C/C(=O)OCC(=O)N2CC(=O)Nc3ccccc32)cc1S(=O)(=O)N1CCOCC1	.	.	.	.	.	.
COC(=O)c1ccc(COc2ccc(C=O)cc2)o1	.	.	.	.	.	.
Cc1ccc(NC2CCCN(C(=O)CCCN3CCCCC3=O)C2)cc1C (stereo not given)	.	99	.	.	.	.
O=C(Nc1ccccc1)N(Cc1ccccc1)C1=NCCS1	.	99	.	.	.	.
COC(=O)c1ccc(/C=N/NC(=O)CC(=O)NC2CCCCC2)cc1	.	.	.	.	.	.
CC(=O)N(/N=C/c1cccc(C)c1)c1nc(-c2ccc(Br)cc2)cs1	.	.	.	.	78.3	.
O=C(CNCc1cccs1)Nc1ccc(N2CCCCCC2)cc1	.	99.0	.	.	.	.
Cc1ccc(N=C(NO)c2cnccc2C(F)(F)F)c(C)c1	.	/	.	.	.	.
COc1cc(/C=N/Nc2nc(=O)[nH]nc2C)cc(OC)c1O	.	93	.	.	.	.
COc1ccc(NC(=O)CSc2nc3c(c(-c4cccs4)c2C#N)CN(C)CC3)cc1OC	.	99	.	.	.	.
C/C(=N\Nc1ccccc1)c1cc2ccccc2oc1=O	.	93	.	.	.	.
Cc1ccc(NC(=O)c2ccc(=O)[nH]n2)cc1S(=O)(=O)Nc1ccc(SC(F)F)cc1	.	98.7	.	.	.	.
COc1cc(NC(=O)CSCc2ccc(Cl)cc2)c(C(=O)O)cc1OC	.	/	.	.	.	.
CC(C)c1ccc(NC2CCCN(C(=O)c3ccc4nccnc4c3)C2)cc1 (stereo not given)	/	.	.	.	.	/
CC(C)CC(=O)N1CCN(c2ccc([N+](=O)[O-])c(NCc3ccccc3)c2)CC1	.	.	.	.	47.8	.
SMILES	SUMO Mot1 rescue	ALR H2O2 inh	VLA-4 inh	Efflux pump inh	AHR act	A1 inh
Cc1cc(C)n2nc(-c3ccccc3)cc2n1	.	.	.	.	.	.
Cc1ccccc1/C=N/NC(=O)c1sccc1C	.	.	.	.	.	.
COc1ccc(NC(=O)CSc2nc(N)c(C#N)cc2C#N)cc1	.	.	.	.	.	.
CC(C)c1ccc(NC2CCCN(C(=O)c3cccc(N4CCNC4=O)c3)C2)cc1 (stereo not given)	.	95	.	.	.	.
Cc1ccc(-c2nc3ccccc3[nH]2)cc1NC(=O)c1ccc2c(c1)OCO2	.	.	.	.	.	.
CCn1c2ccccc2c2nc3ccccc3nc21	.	.	.	.	90	.
O=C(CSc1nnc(-c2ccc(O)cc2)n1Cc1ccco1)c1cccs1	.	99	.	.	.	.
Cc1ccc(N=Nc2[nH]c3ccccc3c2O)cc1	.	.	.	.	77	.
Cc1ccc(SCc2nc(N)nc(Nc3ccccc3C)n2)c(C)c1	.	.	.	.	.	.
CC(=O)Nc1cccc(NC(=O)CSc2nc(=O)n(CCN3CCOCC3)c3c2CCCC3)c1	.	98.8	.	.	.	.
Cc1[nH]c2ccccc2c1/C=N/NC(N)=S	.	/	.	.	.	.
O=C(N/N=C/c1ccc(C(F)(F)F)cc1)c1ccc(O)cc1	/	/	.	.	.	.
COc1ccc(-c2nc3cnccn3c2NCc2ccccc2)cc1SC1CCCCC1	.	/	.	.	50	.
Cc1nnc(SCC(=O)N(C)C2CCCCC2)n1C	.	.	.	.	.	.
CCCc1cc2c(cc1NC(=O)c1ccc(C)cc1)OCO2	.	.	.	.	.	.
C/C(=N\Nc1cccc(C(=O)O)c1)c1cc2ccccc2o1	.	99	.	.	.	.
COc1ccc2nc(N3CCCC(C(=O)NCCCN4C(C)CCCC4C)C3)sc2c1 (stereo not given)	.	.	.	.	.	.
Cc1ccc(NC(=O)c2cc(C(=O)Nc3ccc(C)cc3)n(C)n2)cc1	.	.	.	.	62	.
Cc1cccc(C(=O)NCCNC(=O)c2cccnc2)c1	.	.	.	.	.	.
COc1cccc(NC(=O)c2nnn(Cc3ccc(Br)cc3F)c2N)c1	.	.	.	.	54	.
O=C(O)C1Sc2[nH]c(=O)sc2C2c3cc(Cl)ccc3OC(=O)C12 (stereo not given)	.	94.0	.	.	.	.
CC(C)(C)NC(=O)COC(=O)c1ccc(S(=O)(=O)N2CCCC2)cc1	.	.	.	.	.	.
CC(=O)Nc1ccc(-c2csc(Nc3ccccn3)n2)cc1	.	.	.	.	.	.
COc1ccc(/C(C)=N/NC(=O)CNC(=O)/C=C\c2ccccc2)c(OC)c1	.	.	.	.	.	.
Cc1oc2ccc(OS(C)(=O)=O)cc2c1C(=O)OC(C)C	.	.	.	.	.	.
SMILES	SUMO Mot1 rescue	ALR H2O2 inh	VLA-4 inh	Efflux pump inh	AHR act	A1 inh
O=C(Nc1ccccc1Cl)C(=O)c1cn(CC(=O)N2CCOCC2)c2ccccc12	.	.	.	.	73.2	?
COc1ccccc1NC(=O)C(=O)N/N=C/c1cccs1	.	.	.	.	47	.
Cc1ccc2[nH]cc(CCNC(=O)c3cccnc3)c2c1	.	96	.	.	.	.
CSC(SC)=C(C#N)C(=O)c1ccccc1	.	/	.	.	.	6.7
Cn1c(=O)c(Oc2cc(Cl)cc(Cl)c2)nc2ccccc21	.	98	.	.	.	.
CCOc1ccc(N(C)S(=O)(=O)c2ccc3[nH]cc(C(=O)NCCCOC)c(=O)c3c2)cc1	.	.	.	.	48	.
O=C(COC(=O)c1cc[n+]([O-])cc1)Nc1ccc(F)c([N+](=O)[O-])c1	.	.	.	.	.	.
